Experimental data from PubChem BioAssay (NCI).
About 83,000 compounds went through this panel and 20% of them were active in at least one assay; those are over-represented in the sample as a whole.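 Percent growth is the endpoint: 0 to 100 indicates growth inhibition (40 means 60% inhibition), 0 means no net growth, and negative values indicate cell death.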 Unmarked numbers belong to inactive results. The source made the active and inactive calls. How the source made its calls: active means growth percent below 10; inactive means the rest.

System: OVCAR-8 ovarian
Assay: NCI-60 one-dose screen, 48 h (100 = growth as untreated, 0 = no growth, -100 = all killed)
Details: 10 µM unless noted

| SMILES | growth |
| --- | --- |
| COc1cc(-c2cc3ncccc3c3nc(OCCN(C)C)c4cccnc4c23)cc(OC)c1OC | -5.22% (active) |
| CN(C)CCCC1(c2ccc(F)cc2)OCc2cc(-c3ccc(C(F)(F)F)nc3)ccc21 (centres undefined) | 83.6% |
| Cn1cc(-c2csc(-c3cn(CCNC(=O)OC(C)(C)C)c4ccccc34)n2)c2cccnc21 | 45% |
| N#CC1=C(N)Oc2c(c(N)nn2-c2ccccc2)C1c1ccc(Cl)cc1Cl (centres undefined) | 96.9% |
| CCN1CCN(C(=O)[C@]23CC[C@@H](C)[C@H](C)[C@H]2C2=CC[C@@H]4[C@@]5(C)C/C(=C/c6cccc(OC)c6OC)C(=O)C(C)(C)[C@@H]5CC[C@@]4(C)[C@]2(C)CC3)CC1 | 50.3% |
| Cc1csc(Nc2nc(-c3ccc(Cl)cc3)nc(C(Cl)(Cl)Cl)n2)n1 | 89.9% |
| COc1ccc(/C=C(\C#N)c2cc3ccccc3n2S(C)(=O)=O)cc1 | 95.9% |
| Cc1cc(Cl)c2c(N(C)C)cccc2n1 | 94.5% |
| O=C1c2ccccc2NC(c2cn(-c3ccccc3)nc2-c2cccs2)N1Cc1ccccc1 (centres undefined) | 90.3% |
| COCCNC1=C(Cl)C(=O)c2ccccc2C1=O | 89.5% |
| Oc1ccc(Nc2ccccc2)cc1 | 96% |
| COC(=O)[C@]12CC[C@@H](C)[C@H](C)[C@@H]1C1=CC[C@@H]3[C@@]4(C)C[C@@H](OC(C)=O)[C@H](OC(C)=O)[C@@](C)(COC(C)=O)[C@@H]4[C@H](O)C[C@@]3(C)[C@]1(C)CC2 | 16.9% |
| Cc1c(C)c2c(c(C)c1NC(=O)CCCCCCC(=O)O)CCC(C)(CCCC(C)CCCC(C)CCCC(C)C)O2 (centres undefined) | 69.1% |
| Cc1ccc(Cc2cnc(NC(=O)/C=C/c3cccc(C)c3)s2)cc1 | 21% |
| CC1(C)[C@@H](O)CC[C@]2(C)[C@H]3CC[C@@H]4[C@H]5[C@H](C(=O)/C=C/c6ccc(C(F)(F)F)cc6)CC[C@]5(CO)CC[C@@]4(C)[C@]3(C)CC[C@@H]12 | 55.7% |
| COc1cc2ncnc(Nc3ccc(OCc4cccc(F)c4)c(Cl)c3)c2cc1NC(=O)C1CCCC1 | 76.9% |
| C=C(C)[C@@H]1CC[C@]2(c3nnc(-c4ccncc4)o3)CC[C@]3(C)[C@H](CC[C@@H]4[C@@]5(C)CCC(=O)NC(C)(C)[C@@H]5CC[C@]43C)[C@@H]12 | 92.6% |
| CCc1cccc(CC)c1NC(=O)c1sc2nc3c(cc2c1N)CCCC3 | 84.7% |
| CCc1ccccc1NC(=O)c1sc2nc3c(cc2c1N)CCCC3 | 52.3% |
| O=Cc1nc2ccccc2[nH]1 | 100% |

| SMILES | growth |
| --- | --- |
| C[C@@H]1CCCCCCCCC[C@H](O)C(=O)C[C@@H](SC[C@@H](O)C(=O)O)C(=O)O1 | 94.5% |
| C=C(C)[C@@H]1CC[C@]2(C(=O)N3CCN(CC)CC3)CC[C@]3(C)[C@H](CC[C@@H]4[C@@](C)(CCC(=O)N5CCN(CC)CC5)[C@H](C(=C)C)CC[C@]43C)[C@@H]12 | 78.3% |
| Brc1ccc(Cn2nnnc2-c2ccn(-c3ccccc3)n2)cc1 | 110% |
| CCCCN1CCCCn2c1nc1c2c(=O)n(C)c(=O)n1C | 95.5% |
| CCCCC[C@H]1CC=C2C(=O)C=C[C@@H]2CC=CCCCC(=O)O[C@@H](CCCCC)CC=C2C(=O)C=C[C@@H]2CC=CCCCC(=O)O[C@@H](CCCCC)CC=C2C(=O)C=C[C@@H]2CC=CCCCC(=O)O1 | 12.2% [8.75 µM] |
| CC(C)=CCC[C@](C)(O)[C@H]1CC[C@]2(C)[C@@H]1CC[C@@H]1[C@@]3(C)C/C(=C/c4cccc([N+](=O)[O-])c4)C(=O)C(C)(C)[C@@H]3CC[C@]12C | 77.5% |
| Cn1cc(-c2csc(-c3cn(CCNC(=O)OC(C)(C)C)c4ccc(F)cc34)n2)c2cccnc21 | 37.9% |
| CN1CCN(CCOc2ccc(-c3cnc4c(-c5ccccc5F)cnn4c3)cc2)CC1 | 40.7% |
| Cc1cc(N2CCCCC2)nc(N(CCCNc2ccnc3cc(Cl)ccc23)Cc2ccco2)n1 | 42.5% |
| Brc1ccc2c(c1)c(-c1nc(-c3c[nH]c4ncccc34)cs1)cn2CCCN1CCCCC1 | 1.18% (active) |
| NC1=C(C/C(N)=N\O)C(c2ccccc2Cl)c2c(ccc3ccccc23)O1 (centres undefined) | 90.7% |
| O=C1Nc2ccccc2/C1=C/c1cn(CCCn2c3ccccc3c(=O)c3ccccc32)c2ccccc12 | 85% |
| COC(=O)[C@]12CC[C@@H](C)[C@H](C)[C@@H]1C1=CC[C@@H]3[C@@]4(C)C(c5ncon5)=C[C@@](C)(CO)C4=CC[C@@]3(C)[C@]1(C)CC2 | -6.22% (active) |
| c1ccc(CN2C(c3ccccc3)=Nc3ccccc3C2c2c[nH]c3ccccc23)cc1 (centres undefined) | 44.4% |
| CC1(C)NCCC[C@]2(C)[C@H]3CC[C@@H]4[C@H]5[C@H](C(=O)/C=C/c6ccccn6)CC[C@]5(CO)CC[C@@]4(C)[C@]3(C)CC[C@@H]12 | 47.6% |
| Cc1cccc(C)c1NCc1nc(-c2ccccc2)n[nH]1 | 102% |
| COc1cccc(-c2nn(-c3ccccc3)cc2-c2ccnc(NCCNS(=O)(=O)c3cccc(F)c3)c2)c1 | 20.2% |
| N#C/C(=C\c1ccc(-c2ccc(Cl)cc2)o1)c1nc(-c2ccco2)cs1 | 97.5% |
| COc1cc(-c2cc3cc(O)ccc3oc2=O)cc(OC)c1OC | 93.8% |
